Bioassay records deposited in PubChem BioAssay by National Center for Advancing Translational Sciences (NCATS).
Sampled rows, rich in hits. Any-hit rate of the full collection: about 7.3%.
FLuc modulator – qHTS profiling assay for firefly luciferase inhibitor/activator using purifed enzyme and Km concentrations of substrates (counterscreen for miR-21 project); purified FLuc, Km substrates, luminescence inhibition; Potency, µM (highest dose often 57.5 µM), for the others: at the top dose activity change, negative = inhibition, most hits filed as inhibitors; actives 6.9% (n = 360,000); AID 588342, 2011;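 note: plate controls were vehicle for no effect and reference inhibitor for full effect; nearly all actives have a fitted effect of over 55% in size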
Target sequence (P08659 whole entry, looked up): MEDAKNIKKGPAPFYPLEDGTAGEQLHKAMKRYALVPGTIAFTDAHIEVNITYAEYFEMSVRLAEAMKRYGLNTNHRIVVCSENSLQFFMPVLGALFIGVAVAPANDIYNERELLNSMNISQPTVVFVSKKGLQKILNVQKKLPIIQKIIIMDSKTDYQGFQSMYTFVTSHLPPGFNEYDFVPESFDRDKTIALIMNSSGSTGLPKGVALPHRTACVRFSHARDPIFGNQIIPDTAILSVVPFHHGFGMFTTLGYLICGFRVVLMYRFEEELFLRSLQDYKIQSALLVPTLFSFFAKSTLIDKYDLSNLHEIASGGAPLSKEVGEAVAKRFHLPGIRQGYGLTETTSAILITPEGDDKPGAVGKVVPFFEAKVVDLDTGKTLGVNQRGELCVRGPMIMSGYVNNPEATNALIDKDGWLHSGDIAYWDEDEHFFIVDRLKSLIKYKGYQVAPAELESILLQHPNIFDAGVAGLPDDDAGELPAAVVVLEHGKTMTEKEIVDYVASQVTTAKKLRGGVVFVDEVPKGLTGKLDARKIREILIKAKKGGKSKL
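Purified P. pyralis luciferase (10nM final) with 10uM D-luciferin and 10uM ATP (Km levels) in 50mM Tris acetate pH 7.5, 10mM Mg acetate, 0.01% Tween-20, 0.05% BSA; qHTS 6-point titration, ~60 µM downward; luminescence read.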
Rab9 prom act – qHTS Assay for Rab9 Promoter Activators. Potency, µM (doses to about 9.22 µM), for inactives: top-dose activation, negative = inhibition, actives largely listed as activators. actives 2.8% (n = 320,000). Huh7 Rab9 promoter-luciferase reporter, luminescence, 24 h. AID 485297, 2010; note: % of control where 0% means no effect; nearly all actives have a fitted effect of over 60% in size
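Luciferase signal after 10 min detection reagent at ambient indicates Rab9 promoter upregulation; stably transfected Huh7 cells were treated 24 h with compound in DMSO at 37 °C, 5% CO2.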
SMN2 splice enh – qHTS Assay for Enhancers of SMN2 Splice Variant Expression; Potency, µM (doses to about 46.1 µM), for inactives: at the highest dose activity change, positive = activation, actives largely listed as activators; HEK293 SMN2-luciferase splicing reporter, luminescence, 30-36 h; actives 2.8% (n = 210,000); AID 1458, 2008; note: % of control where 0% means no effect; nearly all actives have a fitted effect of over 55% in size
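qHTS luciferase splicing reporter: luminescence rises when SMN2 exon 7 is included in transfected HEK293 cells. Compound exposure lasted 30-36 h at 37C, with 4.5 mM final sodium butyrate as control, followed by a ONE-Glo read.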
p53 reactivator – qHTS assay for re-activators of p53 using a Luc reporter; AID 504706, 2011; Potency, µM (titrated, usually from 92.2 µM), for the others: at the top dose activity change, positive = activation, hits mostly activators; H1299 p53-A138V BP100-luciferase reporter, luminescence, 24 h; actives 0.063% (n = 320,000); note: % of control where 0% means no effect; nearly all actives have a fitted effect of over 45% in size
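H1299 (p53-null), stable ts p53-A138V + BP100-Luc; 1000 cells/well, Opti-MEM/10% FBS; cpd 4 pt, 1:5; 24 h, 37 deg C, 5% CO2; detection reagent 10 min RT; luminescence.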
NPC1 promoter act – qHTS Assay for NPC1 Promoter Activators | Huh7 NPC1 promoter luciferase reporter, 24 h | Potency, µM (titrated, usually from 9.22 µM), for the others: at the top dose activation, most hits filed as activators | actives 2.4% (n = 320,000) | AID 485313, 2010; note: % of control where 0% means no effect; nearly all actives have a fitted effect of over 60% in size
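In 1536-well qHTS, Huh7 cells harboring an NPC1 promoter–luciferase construct received compound for 24 h; activation was quantified by luminescence following luciferase reagent addition.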
ELG1 genotox – qHTS screen for small molecules that induce genotoxicity in human embryonic kidney (HEK293T) cells expressing luciferase-tagged ELG1. HEK293T ELG1-luciferase reporter, luminescence, 16 h. Potency, µM (top dose mostly 46 µM), inactives show top-dose activity change, positive = activation, actives largely listed as activators. actives 1.3% (n = 330,000). AID 504466, 2011; note: % of control where 0% means no effect; nearly all actives have a fitted effect of over 60% in size
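Genotoxic stress is detected as increased luminescence from luciferase-tagged ELG1 in HEK293T cells, measured with ONE-Glo after a 16 hr treatment at 37 °C.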
Numbers without * were called inactive; ? = inconclusive; . = no result shown; [ ] = dose if it differs, or a comment. Calls come from the whole dose curve; as a rule, active = well fitted curve in the direction sought with a large enough effect; inconclusive = small, poorly fitted or top-dose-only effect, or another doubt; inactive = no such curve, though single readings can be large; an effect the other way counts as inactive or inconclusive. Potency is the fitted concentration of half-maximal effect.

SMILES | FLuc modulator | Rab9 prom act | SMN2 splice enh | p53 reactivator | NPC1 promoter act | ELG1 genotox
CCOC(=O)c1c(C)[nH]c(C)c1S(=O)(=O)N1CCCC(C(=O)N2CCN(c3ccccc3F)CC2)C1 (stereo unspecified) | -8% | . | . | . | . | .
O=C(Nc1ccc(Cl)cn1)Nc1ccc(Cl)cn1 | -4% | 22% | 14% | 3% | 22% | ?
COc1ccc(NC(=O)CCCc2nc(-c3ccco3)no2)c(OC)c1 | -1% | . | . | . | . | .
Cc1cc(C(F)(F)Cl)n2ncc(-c3ccccn3)c2n1 | -4% | -2% | . | -1% | 6% | 6%
COC(=O)N/N=C/c1cccc(OCCSc2ccc(Cl)cc2)c1 | -27% | 27% | 11µM* | 29% | ? | 1%
COC(=O)c1ccccc1NC(=O)c1ccc2c(c1)OCCO2 | ? | 18% | ? | 19% | 3% | 13%
Nc1c(C(=O)N2CCOCC2)sc2nc(N3CCOCC3)c3c(c12)CCCC3 | ? | -4% | . | -3% | 2% | -1%
NCCOC[C@H](N)C(=O)O | . | . | -5%[9.22 µM] | . | . | .
Cc1ccc(/C=C/c2nnc(-c3cccc(C)c3)o2)cc1 | -19% | 22% | 19% | 5% | 13% | 5%
Cc1cc(C(=O)N/N=C/c2c(C)nn(-c3ccccc3)c2C)n[nH]1 | 17µM* | 22% | . | 5% | 20% | 8%
Cc1noc(C)c1C(=O)Nc1cccc2ncccc12 | 0% | 1% | . | 3% | 3% | -24%
CN1CCCC2(CCN(C(=O)c3cnccn3)CC2)C1 | . | . | -1% | . | . | .
O=C(CC1NCCNC1=O)Nc1ccccc1F (stereo unspecified) | 1% | . | -1% | . | . | .
Oc1sc(C=Nc2ccccc2)c2ccccc12 | 6µM* | ? | 8.9µM* | ? | ? | ?
COc1ccc(C(=O)/C=C/c2ccc3c(c2)OCCO3)cc1 | 1.7µM* | ? | . | ? | 5% | 19%
CCOc1cc(CNC(=O)NC2COc3ccc(OC)cc3C2)cc(OCC)c1OCC (stereo unspecified) | -3% | . | . | . | . | .
S=c1nc(SCc2ccccc2)[nH]c2ccccc12 | ? | -1% | -59% | 2% | 0% | -14%
CC(NC(=O)c1sc2ncccc2c1-n1cccc1)c1ccccc1 (stereo unspecified) | -10% | . | . | . | . | .
Cc1nn(-c2ccccc2)c(N)c1C(O)(C(F)(F)F)C(F)(F)F | -4% | -12% | 18% | -8% | -5% | -1%
O=C(Nc1ccc(O)cc1)c1ccc2c(c1)C(=O)N(Cc1ccccc1)C2=O | 2% | -1% | . | 4% | -9% | 1%
CCOC(=O)C1=C(O)c2ccccc2C(=O)/C1=C\c1ccc(CC)cc1 | 3.4µM* | 2% | ? | -22% | 2% | -6%
Cc1cccc(OCC(=O)NCc2ccc3c(c2)CCN3C(=O)c2ccc(Cl)cc2)c1 | -17% | . | . | . | . | .
Cc1nc(NC(=O)c2ccc(Br)s2)sc1C(=O)N(C)C | 7.6µM* | 3.5µM* | 11µM* | ? | 3.2µM* | 9.2µM*
COc1cc2c(C(=O)N(C)c3cc(Cl)ccc3OC)cn(CC(C)C)c(=O)c2cc1OC | -5% | . | -19% | . | . | .
Nc1cc2nn(-c3ccccc3)nc2cc1Cl | 1.3µM* | 19% | 3.2µM* | ? | 6% | 24%
SMILES | FLuc modulator | Rab9 prom act | SMN2 splice enh | p53 reactivator | NPC1 promoter act | ELG1 genotox
CCOC(=O)c1nc(N/N=C/c2ccccc2)sc1Br | 7.6µM* | 20% | . | . | 21% | 2%
COCCN=c1scc(-c2ccco2)n1/N=C/c1ccc(O)c(O)c1O | 17µM* | -5% | 7% | 0% | -4% | 9%
COc1cc(/C=N/Nc2nc(Nc3ccccc3)nc(N3CCCCC3)n2)ccc1OCC(=O)O | 0.95µM* | 17% | 15% | 8% | 12% | -2%
C/C(N)=C(/C#N)C(=O)CSc1nnc(Nc2cccc(C)c2)s1 | 5.4µM* | ? | 16µM* | ? | ? | ?
O=C(Nc1ccsc1C(=O)N1CCCCCC1)c1ccccc1 | 5% | 5% | -16% | 8% | -1% | -4%
COc1ccc2c(c1)c(C(=O)N/N=C/c1ccc(OC)c(OC)c1)c(C)n2C | ? | 2% | -9% | -19% | -2% | 1%
COc1ccc(NC(=O)CSc2nc(N)c3cc4c(nc3n2)CCCC4)cc1 | 1.5µM* | ? | 22µM* | ? | 19% | 13%
CC(Sc1nc(=O)cc(N)n1CCc1ccccc1)C(=O)Nc1ccc(Cl)cc1 (stereo unspecified) | -2% | . | . | . | . | .
CCOC(=O)Nc1sc2c(c1C#N)CCC(C)C2 (stereo unspecified) | 11µM* | 3.2µM* | 20% | 29% | 2.8µM* | ?
CCCCN1C(=O)/C(=C/C=C2\SCCN2C)SC1=S | 13µM* | 3.2µM* | 16µM* | ? | ? | 25%
COc1ccc(/C(C)=N/NC(=O)c2ccccc2OCc2ccccc2)c(OC)c1 | 19µM* | ? | 13µM* | 7% | ? | ?
Oc1ccc(/C=N/N(c2ccccc2)c2ccccc2)c(O)c1O | -19% | 0% | . | 2% | 1% | -10%
Clc1ccc(-c2csc(-c3cccnc3)n2)s1 | 13µM* | 24% | . | 13% | 22% | 11%
CCc1ncc(/C=C2\C(=O)Nc3ccccc32)[nH]1 | 13µM* | ? | . | 6% | ? | 6%
c1cc(-c2nnc(-c3ccncc3)o2)ccn1 | 3% | 3% | 5% | 9% | -1% | 0%
COc1ccccc1OCCCOc1ccc(C)cc1Br | 4.8µM* | ? | ? | ? | ? | 18µM*
Cc1cn(C)c(CC(=O)N2CCN(c3cccc(C(F)(F)F)c3)CC2)c1C(=O)O | -17% | . | . | . | . | .
O=C(NCCc1ccccc1)c1cc(-c2ccco2)on1 | 6µM* | 2.8µM* | 10µM* | ? | 2.5µM* | ?
COc1cccc(/C=N/Nc2nc(-c3cccnc3)nc3ccccc23)c1 | 1.5µM* | 13% | . | -4% | 3% | 4%
O=S(=O)(NCCc1csc2nc(-c3ccc(Cl)cc3)nn12)c1cccs1 | -15% | . | . | . | . | .
Cc1cc(NC(=O)CSc2nc3c(cc2C#N)CCCC3)no1 | ? | 1.6µM* | 4µM* | ? | 2.5µM* | ?
CC(=O)NCCc1nc2cc(NC(=O)c3cccc([N+](=O)[O-])c3)ccc2n1C | ? | 2.8µM* | . | 19% | 2.8µM* | ?
COc1ccc(OCC(=O)N/N=C2\CCCc3ccccc32)cc1 | 19µM* | 6% | . | 15% | 8% | 1%
CCc1nnc(NC(=O)c2ccc3c(c2)C(=O)N(C(C)(C)C)C3=O)s1 | 2.7µM* | 3.2µM* | ? | ? | 3.5µM* | ?
CC(C)(C)C(=O)COC(=O)c1cc2ccccc2cc1O | 6.7µM* | 1% | ? | 28% | -1% | ?
